Values joined by “and” are separate entries in the source; they are usually repeats but may differ in a detail not shown here. Equal entries are not always repeated. Among all 34,000 compounds or so, about 290 (0.85%) showed an effect of 50% or more. The entries come from a sample that favours strong results as a whole.
Tested on: Plasmodium falciparum
Test: Plasmodium falciparum sporozoite viability assay
Assay type: functional, organism-based
Design: scale not given: in the data most compounds retested in dose-response had high values

Compound | Percent Effect [%] | Percent Effect (10 mM as filed; unlikely as a test dose)
Cl.Cl.NCC(=O)N1CCCC(c2ccnc(Nc3cnccn3)n2)C1 (centres undefined) | 10.19 | 
CC(C)C(=O)N1CCN(Cc2csc(-c3ncccn3)n2)CC1 |  | 77.28% and 53.85% and 54.68%
O=C1CCCN1Cc1nnc2n1CCN(Cc1ccco1)C2 | 15.42 | 
O=C(NC1CCCC1)C1Cc2nc(-c3ccsc3)sc2N1CC1CC1 (centres undefined) |  | 9.544% and 5.829% and 5.902%
CCC(NC(=O)CCNC(=O)c1ccccc1F)c1cc(C)ccn1 (centres undefined) |  | -6.667% and 1.59%
Cc1cnc(N(C)Cc2cnc3ccccc3n2)nc1N(C)C |  | 42.78% and 58%
O=C(c1cn(-c2cccc(Cl)c2F)nn1)N1CCCSCC1 |  | -42.82% and -45.17%
COCc1nc(CNC2CCCc3c2cnn3C(C)(C)C)cs1 (centres undefined) |  | 80.27% and 81.73%
CCCNC(=O)c1cc(C2CCCN(Cc3ccccn3)C2)no1 (centres undefined) | 2.586 | 
CCc1nnc2n1CCN(CCC(=O)Nc1sccc1C#N)C2 | 5.694 | 
COc1ccc(OCCc2cc(C3CNCCO3)nn2C)cc1 (centres undefined) | 0.06458 | 
Nc1nc2c(c3c1C(=O)NC3=O)CCC2 |  | 75.96% and 84.59%
CN1CCC(c2cccc(NCc3nccn3C)n2)CC1 |  | 4.151% and -3.748% and -15.94%
OC(COCc1ccc2c(c1)OCO2)CN1CC(n2cccn2)C1 (centres undefined) | 13.47 | 
Cc1cccc(NC(=O)c2nn(C3CCS(=O)(=O)C3)c3c2CCCC3)n1 (centres undefined) |  | 27.72% and 25.15%
CCC1=N[C@@]2(CC[C@@H]3CN(Cc4ccc(Cl)cc4)C[C@@H]32)C(=O)N1C.O=C(O)C(F)(F)F | -5.486 | 
CN1CCN(Cc2cnc3n2CCN(Cc2cccs2)C3)CC1.O=C(O)C(F)(F)F.O=C(O)C(F)(F)F.O=C(O)C(F)(F)F | -13.03 | 
O=C(CCc1ccccc1)N1CC(n2cncn2)C1 | 7.531 | 
COCc1noc(-c2ccc(N3CCCCC3COC)nc2)n1 (centres undefined) |  | 46.38% and 65.96% and 53.91%
Cc1ccnc(NC(=O)c2ccc(-n3ncc(C#N)c3N)cc2)c1 | 11.53 | 
Cc1nn(C)c(Cl)c1C1CCCN1C(=O)c1cc(C2CC2)on1 (centres undefined) | 6.06 | 
c1ccc(-c2nnc(N3CCCC4(CCOC4)C3)s2)cc1 (centres undefined) |  | 67.59% and 93.8% and 88.49%
CC/N=c1\nc(NCC)nc2n1C(O)(Nc1cccc(C)c1C)CS2 (centres undefined) |  | -13.62% and 2.28%
CCn1c(C2CCN(C(=O)c3cc(CC(C)C)on3)CC2)nn(C)c1=O |  | -0.7877% and 5.537%

Compound | Percent Effect [%] | Percent Effect (10 mM as filed; unlikely as a test dose)
Cc1cc(NC(=O)CNC2CCc3nc(C(C)C)nn3C2)no1 (centres undefined) | 3.617 | 
Cn1cnc2c1CCN(CCOc1ccc(C#N)cc1)C2 | 2.022 | 
COC1CN(C(=O)CC(C)C)CCC(=O)N(C)c2ccccc21 (centres undefined) | -36.78 | 
CC(C)Nc1nc(O)cc(C2CC(=O)N(Cc3ccccn3)C2)n1.Cl (centres undefined) | 10.31 | 
CN(C)CCNc1ccc(-c2nc(-c3ccccc3F)no2)cn1 |  | 80.1% and 68.27%
Cc1nc(CN2CCC2(CCCc2ccccn2)C(=O)N(C)C)co1 (centres undefined) | 12.32 | 
CNc1cc(C)nc(N2C[C@@H](C(=O)O)[C@H](C3CC3)C2)n1 |  | 73.63% and 80.29% and 69.7%
CN1CCOC(C(=O)Nc2ccc3c(c2)nc(C2CC2)n3C)C1 (centres undefined) |  | -13.44% and -13.85%
COc1cccc2ccn(CC(=O)NCC(C)C)c12 |  | 1.134% and -1.268%
CC(Cc1ccsc1)NC(=O)c1cc(N2CCNC2=O)ccc1F (centres undefined) |  | 74.24% and 61.84%
O=C(NCc1nn(-c2ccccc2)c2c1CCC2)NCC1COCCO1 (centres undefined) | 13.65 | 
Cc1cc(C)n(CC2CCCCN2CCc2ccncc2)n1 (centres undefined) | 5.224 | 
Cc1nccn1C1CCCN(C(=O)c2sccc2-n2cnnn2)C1 (centres undefined) | -0.2931 | 
Cc1nc(-c2nnc[nH]2)sc1C(=O)N1CCCC1c1ccsc1 (centres undefined) | 7.018 | 
Cn1cncc1CN1CCC(O)(Cn2nc(-c3cccs3)oc2=O)CC1.O=C(O)CC(O)(CC(=O)O)C(=O)O | -17.63 | 
CCCc1nc(CN2CCN(CC(O)c3ccccc3)CC2)no1 (centres undefined) |  | -24.09% and -24.64% and -18.14%
CC(NC(=O)NCCCn1cncn1)c1ccc2c(c1)CC(=O)N2 (centres undefined) | 3.485 | 
Cc1cc(CN2CCOC(Cn3nc(C)cc3C)C2)on1 (centres undefined) | 2.612 | 
O=C(NCc1ccccn1)c1cnc(C2CCCN2)cn1 (centres undefined) | -5.932 | 
O=C(c1cn(-c2ccccc2Cl)nn1)N1CCSCC1 |  | -17.97% and -41.49%
Cc1cnn(CCNCc2c(C(C)C)nn(C)c2Cl)c1 | -5.882 | 
c1ccc(-c2noc(CCCN3CCCC3Cn3cncn3)n2)cc1 (centres undefined) |  | 40.22% and 41.76% and 47.25%
CN(Cc1ccccc1)C(=O)CCNc1ncccc1C#N | -0.1304 | 
NC(=O)c1cn[nH]c1C1CCCN1C(=O)c1ccccc1 (centres undefined) | -3.133 | 

Compound | Percent Effect [%] | Percent Effect (10 mM as filed; unlikely as a test dose)
Cc1nc2cc(-c3nccn3C)nn2c(N2CCCC2)c1C | 12.19 | 
Cc1nc(COC[C@@]23CCC[C@@H]2CN(Cc2cnn(C)c2)C3)cs1 | 2.977 | 
Cc1cnn(CC2CCCCN2Cc2nc(C)c3ccccc3n2)c1 (centres undefined) |  | 35.56% and 21.88% and 27.76%
Cc1nc(-c2ccsc2)sc1C(=O)N1CCn2c(C)nnc2C1 | 4.116 | 
CCc1nccn1CC1CCCN1S(=O)(=O)Cc1ccccc1 (centres undefined) | 3.419 | 
Cc1cccc(CN2CCn3c(COc4ncccn4)nnc3C2)n1 | -3.893 | 
c1ccc(-c2ccc(CN3CCOC(Cn4cncn4)C3)cc2)cc1 (centres undefined) | -3.122 | 
CCOCc1nn(CC2CC2)c2c1CN(Cc1cccs1)CC2.O=C(O)C(F)(F)F.O=C(O)C(F)(F)F | 6.48 | 
Cc1nc(-c2nc(C(=O)N3CCOCC3)c3ccccn23)cn1C(C)C |  | 54.88% and 55.7%
O=C(Cc1ccc(F)cc1)N1CCn2c(Cn3cncn3)cnc2C1 | 8.505 | 
CCOC(=O)C1CCN(C(=O)c2cnn(-c3ccc(C)cc3)c2N)CC1 | -31.22 | 
CC(C)Nc1ncnc2c1CCN(C(=O)c1ccc[nH]1)CC2 | -7.967 | 
CN(C)c1ccc(C(=O)N2CCN(CC(O)C(C)(C)C)CC2)nn1 (centres undefined) | -6.949 | 
Cc1nc(C)n(CC2CCCN(Cc3ccccc3C#N)C2)n1 (centres undefined) | 4.939 | 
O=C1NCC2=C1C(c1ccc(O)cc1)Nc1ccccc1N2 (centres undefined) | -23.23 | 
CC(c1ccccn1)N(C)Cc1cc2cc3c(cc2[nH]c1=O)OCO3 (centres undefined) |  | 18.92% and 31.37% and 23.56%
O=C(CCn1ccnc1)N1CCC(c2nnc(-c3ccccn3)o2)CC1 | 18.74 | 
CC(C)n1nc2c(cc1=O)CN(c1nc3ccccc3s1)CC2 |  | 66.67% and 52.43% and 41.91%
c1cncc(OCc2nc(C3CC3)nn2-c2ccc3c(c2)OCCO3)c1 |  | 74.85% and 76.98%
CC1=Nc2c(c(=O)[nH]n2C2CCCC2)C(c2ccc(C(=O)O)cc2)S1 (centres undefined) | -7.784 | 
NC(=O)c1nc2c(s1)CCN(C(=O)Nc1ccccc1)CC2 | 13.34 | 
CC(CNC(=O)c1cc(N2CCNC2=O)ccc1F)c1ccccc1 (centres undefined) |  | 35.08% and 63.14%
Cc1nc(C(=O)NCc2ccccn2)cc(C2CCCN2)n1 (centres undefined) | 15.86 | 
CC(C)COCC1CN(Cc2ccco2)Cc2ncn(C)c21 (centres undefined) | 12.26 | 

Compound | Percent Effect [%] | Percent Effect (10 mM as filed; unlikely as a test dose)
Cc1ccc(CN(C)C(=O)CNC(=O)N2CCc3ccccc3C2)o1 | 1.19 | 
c1ccc(OCCN2CCC(c3nnc(-c4cccnc4)o3)CC2)cc1 | -3.337 | 
CN(C)CCN1Cc2ncn(C)c2C(COCC(=O)N(C)C)C1 (centres undefined) | 10.44 | 
CCN1CC[C@@]2(C(=O)N3CCOCC3)CCN(C(=O)C(C)C)CC[C@@H]12.O=C(O)C(F)(F)F | 20.75 | 
Cc1ccc(OCc2occc2C(=O)N2CCOC(C(=O)O)C2)cc1 (centres undefined) | 16.87 | 
Cc1csc2c(N3CCC(NCCCC4CCOC4)CC3)ncnc12 (centres undefined) | 2.368 | 
COc1c(C2CCCN2C(=O)c2ccc3c(c2)OCO3)c(C)nn1C (centres undefined) | 6.2 | 
Cc1nn(C)cc1CN1CCC(c2ncc(Cl)cc2S(C)(=O)=O)CC1 | 3.927 | 
c1ccc(-c2noc(CN3CCc4cncnc4C3)n2)nc1 |  | 68.57% and 81.28% and 66.45%
CN(C)C(=O)NC1COC2(CCN(Cc3ccccc3)CC2)C1.O=C(O)C(F)(F)F (centres undefined) |  | -6.642% and -9.604% and -2.422%
O=C(Cc1ccc2c(c1)CCO2)N1CCCC(n2cccn2)C1 (centres undefined) |  | -20.29% and -14.82% and -23.46%
Cc1nnc2n1CCN(CCOc1ccccc1)C2 |  | -26.14% and -25.56% and -5.728%
Cc1cnccc1CN1Cc2ccccc2O[C@]2(CC[C@H](CO)CC2)C1 | 13.72 | 
CN1CC2(CCCN(Cc3nnc(-c4ccco4)o3)CC2)OC1=O (centres undefined) |  | -3.132% and -3.886%
CCc1nc(CNC2CCCc3c2cnn3CC)cs1 (centres undefined) |  | -15.59% and -14.06%
Cl.c1ccc(-c2cc(CNCCCC3CCOC3)c3nnnn3c2)cc1 (centres undefined) | -4.775 | 
Cn1cnc(-c2cc(C(=O)N3CCOCC3)c3ccccn23)c1 | -1.371 | 
Cc1cncc(NC(=O)c2ccc(CN3CC[C@H](O)C3)cc2)c1 |  | 88.45% and 79.14%
COCC(=O)N1CCOC(c2cccc(-c3cncnc3)n2)C1 (centres undefined) | 0.9327 | 
CN(C)C(=O)CN1CCCCC1c1nc(N)ncc1-c1ccc(Cl)cc1 (centres undefined) | -1.537 | 
O=C(c1ccc(C2CCCO2)s1)N1Cc2ccccc2C1 (centres undefined) |  | -3.474% and -5.294% and -6.784%
c1ccc(-c2nccc(N3CCc4c(ncn4C4CC4)C3)n2)cc1 |  | 47.31% and 54.94% and 44.8%

Source: ChEMBL document CHEMBL3988442, “University of Dundee, Small-Polar-MMV Screening Library” (2021)
